In PubChem BioAssay AID1159580 (chemical genetic matrix, 2015):
Values joined by “and” are separate entries in the source; they are usually repeats but may differ in a detail not shown here. Equal values may be shown once. Hit rate of the full screen: of about 5,500 compounds, about 2,000 (36%) were called active. Roughly 18% stayed inconclusive and do not appear here. Cut-off read from the data, not from the text of the source: active = normalized growth mostly below about 0.91 (no sharp cut-off); inconclusive = no clear call, values can overlap the other calls; inactive = mostly above about 0.92. Some of the results follow.

Experiment: chemical genetic growth profiling, strain panel (AID 1159580);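 note: tested at 20 µM; growth read once vehicle control cultures reached saturation at 30 °C; 1 = growth at the plate median or of vehicle wells; lower values mean less growth of the strain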
Details: growth OD

Measured: normalized growth

CC[C@H]1OC(=O)[C@H](C)[C@@H](O[C@H]2C[C@@](C)(OC)[C@@H](O)[C@H](C)O2)[C@H](C)[C@@H](O[C@@H]2O[C@H](C)C[C@H](N(C)C)[C@H]2O)[C@](C)(O)C[C@@H](C)CN(C)[C@H](C)[C@@H](O)[C@]1(C)O
inactive: S. cerevisiae deletion strains, locus YAL013W, strain DEP1, hits give low values 0.993 | S. cerevisiae deletion strains, locus YBR021W, strain FUR4, hits give low values 0.96 | S. cerevisiae deletion strains, locus YBR229C, strain ROT2, hits give low values 0.988 | S. cerevisiae deletion strains, locus YCL029C, strain bik1, hits give low values 0.962 | S. cerevisiae deletion strains, locus YDL035C, strain GPR1, hits give low values 0.969 | S. cerevisiae deletion strains, locus YDL074C, strain BRE1, hits give low values 1.01 | S. cerevisiae deletion strains, locus YDL101C, strain DUN1, hits give low values 0.987 | S. cerevisiae deletion strains, locus YDL134C, strain PPH21, hits give low values 0.993 | S. cerevisiae deletion strains, locus YDL185W, strain tfp1, hits give low values 0.962 | S. cerevisiae deletion strains, locus YDL192W, strain arf1, hits give low values 0.96 | S. cerevisiae deletion strains, locus YDR101C, strain arx1, hits give low values 0.972 | S. cerevisiae deletion strains, locus YDR150W, strain NUM1, hits give low values 1 | S. cerevisiae deletion strains, locus YDR162C, strain NBP2, hits give low values 1.01 | S. cerevisiae deletion strains, locus YDR318W, strain mcm21, hits give low values 0.948 | S. cerevisiae deletion strains, locus YDR388W, hits give low values 0.978 | S. cerevisiae deletion strains, locus YDR502C, strain sam2, hits give low values 0.984 | S. cerevisiae deletion strains, locus YEL061C, strain CIN8, hits give low values 0.996 | S. cerevisiae deletion strains, locus YER110C, hits give low values 0.972 | S. cerevisiae deletion strains, locus YER155C, strain BEM2, hits give low values 0.991 | S. cerevisiae deletion strains, locus YER167W, strain BCK2, hits give low values 0.964 | S. cerevisiae deletion strains, locus YGL078C, strain dbp3, hits give low values 0.979 | S. cerevisiae deletion strains, locus YGL086W, strain mad1, hits give low values 0.951 | S. cerevisiae deletion strains, locus YGL248W, strain PDE1, hits give low values 0.992 | S. cerevisiae deletion strains, locus YGR078C, strain PAC10, hits give low values 1.02 | S. cerevisiae deletion strains, locus YGR135W, strain pre9, hits give low values 0.986 | S. cerevisiae deletion strains, locus YGR229C, strain SMI1, hits give low values 0.988 | S. cerevisiae deletion strains, locus YGR252W, strain gcn5, hits give low values 0.876 | S. cerevisiae deletion strains, locus YHR030C, strain SLT2, hits give low values 0.988 and 0.962 | S. cerevisiae deletion strains, locus YHR079C, strain IRE1 (second series), hits give low values 0.965 | S. cerevisiae deletion strains, locus YHR079C, strain IRE1, hits give low values 0.965 | S. cerevisiae deletion strains, locus YHR094C, strain hxt1, hits give low values 0.969 | S. cerevisiae deletion strains, locus YHR129C, strain ARP1, hits give low values 0.996 | S. cerevisiae deletion strains, locus YHR200W, strain rpn10, hits give low values 0.977 | S. cerevisiae deletion strains, locus YIL066C, strain RNR3, hits give low values 0.987 | S. cerevisiae deletion strains, locus YIL073C, strain SPO22, hits give low values 0.895 | S. cerevisiae deletion strains, locus YIL125W, strain kgd1, hits give low values 0.983 | S. cerevisiae deletion strains, locus YIR030C, strain dcg1, hits give low values 0.975 | S. cerevisiae deletion strains, locus YJL095W, strain BCK1, hits give low values 1.03 and 0.999 | S. cerevisiae deletion strains, locus YJL134W, strain LCB3, hits give low values 0.992 | S. cerevisiae deletion strains, locus YJL168C, strain set2, hits give low values 0.979 | S. cerevisiae deletion strains, locus YJL187C, strain SWE1 (second series), hits give low values 0.993 | S. cerevisiae deletion strains, locus YJR043C, strain POL32, hits give low values 0.966 | S. cerevisiae deletion strains, locus YJR066W, strain TOR1, hits give low values 0.956 | S. cerevisiae deletion strains, locus YJR075W, strain HOC1, hits give low values 1 | S. cerevisiae deletion strains, locus YKL009W, strain mrt4, hits give low values 0.992 | S. cerevisiae deletion strains, locus YKL068W, hits give low values 0.995 | S. cerevisiae deletion strains, locus YKL085W, strain MDH1 (second series), hits give low values 0.974 | S. cerevisiae deletion strains, locus YKL085W, strain MDH1, hits give low values 0.974 | S. cerevisiae deletion strains, locus YKL190W, strain CNB1, hits give low values 0.996 | S. cerevisiae deletion strains, locus YKR001C, strain vps1, hits give low values 0.961 | S. cerevisiae deletion strains, locus YLR039C, strain RIC1, hits give low values 0.965 | S. cerevisiae deletion strains, locus YLR058C, strain SHM2, hits give low values 0.992 | S. cerevisiae deletion strains, locus YLR102C, strain apc9, hits give low values 0.976 | S. cerevisiae deletion strains, locus YLR113W, strain HOG1, hits give low values 0.986 | S. cerevisiae deletion strains, locus YLR262C, strain YPT6, hits give low values 0.999 | S. cerevisiae deletion strains, locus YLR268W, strain sec22, hits give low values 0.994 | S. cerevisiae deletion strains, locus YLR330W, strain CHS5, hits give low values 0.991 | S. cerevisiae deletion strains, locus YLR342W, strain FKS1 (second series), hits give low values 0.963 | S. cerevisiae deletion strains, locus YLR371W, strain rom2, hits give low values 0.964 | S. cerevisiae deletion strains, locus YLR418C, strain cdc73, hits give low values 1.03 | S. cerevisiae deletion strains, locus YML016C, strain PPZ1, hits give low values 0.991 | S. cerevisiae deletion strains, locus YML032C, strain rad52, hits give low values 0.942 | S. cerevisiae deletion strains, locus YML124C, strain tub3, hits give low values 0.984 | S. cerevisiae deletion strains, locus YMR078C, strain ctf18, hits give low values 0.964 | S. cerevisiae deletion strains, locus YMR223W, strain ubp8, hits give low values 0.949 | S. cerevisiae deletion strains, locus YMR263W, strain SAP30, hits give low values 1 | S. cerevisiae deletion strains, locus YMR307W, strain GAS1, hits give low values 0.788 | S. cerevisiae deletion strains, locus YNL067W, strain RPL9B, hits give low values 1.01 | S. cerevisiae deletion strains, locus YNL128W, strain TEP1, hits give low values 1 | S. cerevisiae deletion strains, locus YNL153C, strain GIM3, hits give low values 1.03 | S. cerevisiae deletion strains, locus YNL183C, strain NPR1, hits give low values 0.92 | S. cerevisiae deletion strains, locus YNL233W, strain BNI4, hits give low values 1.01 | S. cerevisiae deletion strains, locus YNL250W, strain rad50, hits give low values 0.978 | S. cerevisiae deletion strains, locus YNL271C, strain bni1, hits give low values 0.976 | S. cerevisiae deletion strains, locus YNL298W, strain CLA4, hits give low values 0.972 | S. cerevisiae deletion strains, locus YNL307C, strain MCK1, hits give low values 0.945 | S. cerevisiae deletion strains, locus YNL322C, strain KRE1, hits give low values 0.995 | S. cerevisiae deletion strains, locus YNR052C, strain pop2, hits give low values 0.957 | S. cerevisiae deletion strains, locus YOL006C, strain TOP1, hits give low values 0.951 | S. cerevisiae deletion strains, locus YOL012C, strain htz1 1.44 | S. cerevisiae deletion strains, locus YOL147C, strain pex11, hits give low values 0.981 | S. cerevisiae deletion strains, locus YOR061W, strain CKA2, hits give low values 0.972 | S. cerevisiae deletion strains, locus YOR069W, strain VPS5, hits give low values 0.989 | S. cerevisiae deletion strains, locus YOR136W, strain idh2, hits give low values 0.969 | S. cerevisiae deletion strains, locus YOR144C, strain elg1, hits give low values 0.976 | S. cerevisiae deletion strains, locus YOR184W, strain ser1, hits give low values 0.973 | S. cerevisiae deletion strains, locus YOR231W, strain MKK1, hits give low values 0.968 | S. cerevisiae deletion strains, locus YOR316C, strain cot1, hits give low values 0.978 | S. cerevisiae deletion strains, locus YPL055C, strain LGE1, hits give low values 1.01 | S. cerevisiae deletion strains, locus YPL241C, strain CIN2, hits give low values 0.994 | S. cerevisiae deletion strains, locus YPL256C, strain CLN2, hits give low values 0.963 | S. cerevisiae deletion strains, locus YPR119W, strain clb2, hits give low values 0.981 | S. cerevisiae deletion strains, locus YPR141C, strain kar3, hits give low values 0.98 | S. cerevisiae deletion strains, locus YPR163C, strain tif3, hits give low values 0.974 | S. cerevisiae deletion strains, locus YPR167C, strain met16, hits give low values 0.984 | S. cerevisiae deletion strains, strain wtn01, hits give low values 0.978 | S. cerevisiae strains, strain wild type, hits give low values 0.982
